This is a sample that favours compounds with a hit; in the whole collection about 1.7% have one here.
GSTO1 inh: inhibitors of recombinant GSTO1, primary screen, counter-screen for RBBP9 inhibitor project, biochemical, fluorescence polarization. Glutathione S-transferase omega-1 (Homo sapiens), P78417. activity-based probe fluorescence polarization. inhibition, % at 5.96 µM. 300,000 compounds, 1.1% hits. AID 1974, 2009;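 active = inhibition above the campaign mean inhibition plus 3 SD, cut at about 35% in these data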;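 also: 0% = GSTO1-1 with DMSO and 100% = wells lacking GSTO1-1 enzyme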
LYPLA1 counter: LYPLA1 inhibitors, primary screen, counter-screen for PME1 inhibitor project, biochemical, fluorescence polarization, FP-Rh probe ABPP; Acyl-protein thioesterase 1 (Homo sapiens), O75608; recombinant LYPLA1; inhibition, % at 5.9 µM; 320,000 compounds, 0.16% hits; AID 2174, 2009;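 active = inhibition above the mean of all tested compounds plus 3 SD, set per campaign, cut at about 14% in these data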;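 also: inhibitors block serine hydrolase probe labeling of LYPLA1 so polarization falls; 0% = enzyme with DMSO and 100% = wells lacking LYPLA1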
Target sequence (O75608 whole entry, looked up): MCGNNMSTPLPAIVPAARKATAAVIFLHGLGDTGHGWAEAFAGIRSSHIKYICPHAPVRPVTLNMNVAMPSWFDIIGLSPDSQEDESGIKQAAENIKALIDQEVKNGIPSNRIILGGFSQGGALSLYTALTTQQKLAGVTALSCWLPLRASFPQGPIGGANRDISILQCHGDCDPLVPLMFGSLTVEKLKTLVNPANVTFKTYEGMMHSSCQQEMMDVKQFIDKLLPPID
Fam108B inh: mouse Fam108B serine hydrolase inhibitors, primary screen, counter-screen for RBBP9 inhibitor project, biochemical, fluorescence polarization | recombinant Fam108B, FP-Rh probe fluorescence polarization | inhibition, % at 9.51 µM | 300,000 compounds, 0.33% hits | AID 1947, 2009;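 active = inhibition above the screen mean inhibition plus 3 SD, computed separately per campaign, cut at about 18% in these data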;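 also: inhibitors lower polarization as less probe binds the enzyme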
LYPLA2 counter: LYPLA2 inhibitors, primary screen, counter-screen for PME1 inhibitor project, biochemical, fluorescence polarization, FP-Rh probe ABPP. Acyl-protein thioesterase 2 (Homo sapiens), O95372. recombinant LYPLA2. inhibition, % at 5.9 µM. 320,000 compounds, 0.38% hits. AID 2177, 2009;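 active = inhibition above the screen-wide mean plus 3 SD, limit set per campaign, cut at about 26% in these data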;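 also: 0% = LYPLA2 with DMSO and 100% = wells lacking LYPLA2 enzyme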
Target sequence (O95372 whole entry, looked up): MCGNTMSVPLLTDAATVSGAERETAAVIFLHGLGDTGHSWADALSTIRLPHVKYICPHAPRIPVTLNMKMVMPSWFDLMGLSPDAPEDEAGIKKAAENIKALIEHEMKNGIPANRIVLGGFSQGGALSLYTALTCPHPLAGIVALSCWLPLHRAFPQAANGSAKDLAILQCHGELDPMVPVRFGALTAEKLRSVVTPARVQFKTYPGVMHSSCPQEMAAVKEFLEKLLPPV
PAD4 inh: human PAD4 inhibitors, primary screen, biochemical, fluorescence polarization, 1536-well format. recombinant PAD4, RCA probe fluorescence polarization. inhibition, % at 6.36 µM. 330,000 compounds, 0.41% hits. AID 485272, 2010;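 active = percent inhibition above a cutoff equal to the mean of all tested compounds plus 3 SD, cut at about 15% in these data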;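 also: 0% = PAD4 with RCA probe and DMSO and 100% = probe without PAD4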
PME-1 primary: PME-1 inhibitors via competitive probe labeling, primary screen, biochemical, fluorescence polarization, FP-Rh probe, HTS; 320,000 compounds, 0.53% hits; inhibition, % at 5.9 µM; recombinant PME-1;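 active = inhibition above the campaign mean of all compounds plus 3 SD, cut at about 26% in these data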;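 also: competitive labeling of PME-1 active site by serine hydrolase directed probe; 0% = PME-1 with DMSO and 100% = wells lacking PME-1 enzyme; inhibitors block probe labeling so polarization falls and inhibition rises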
PAD4 confirm: human PAD4 inhibitors, confirmation, biochemical, fluorescence polarization. shares compounds with PAD4 inh. recombinant PAD4, RCA probe fluorescence polarization. AID 488796, 2010. inhibition, % at 6.36 µM. 1,200 compounds, 28% hits;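 active = mean inhibition across replicates above the hit cutoff set by the earlier primary screen, cut at about 15% in these data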;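 also: inhibitors block active-site labeling by the probe so polarization falls; 0% = PAD4 with probe and DMSO and 100% = probe without PAD4 enzyme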
Numbers without * were called inactive; . = no result shown; ! = not confirmed by another sample.

SMILES	GSTO1 inh	LYPLA1 counter	Fam108B inh	LYPLA2 counter	PAD4 inh	PME-1 primary	PAD4 confirm
COC(=O)c1c(NC(=O)C2CCCCC2C(=O)O)sc2c1CCCCC2 (centres undefined)	23	-2	-2	-2	-3	3	.
O=c1[nH]c(Sc2ccc([N+](=O)[O-])cc2[N+](=O)[O-])nc2ccccc12	34	2	3	-1	44*	-8	19*
COc1cccc(-c2csc3ncnc(Sc4nnnn4C)c23)c1	.	.	.	.	7	.	.
O=C(c1ccco1)N1N=C(c2ccco2)CC1c1ccc(Cl)cc1Cl (centres undefined)	.	-3	.	-7	5	-4	.
c1ccc(CCn2c3ccccc3c3nnc(SCc4ccc5nonc5c4)nc32)cc1	-2	-1	-5	0	50*	-11	2
CC(C)CC(=O)NC(=S)Nc1cc(C(F)(F)F)ccc1N1CCOCC1	1	-2	3	13	-2	-1	.
O=C(O)c1ccc(Oc2cc(Oc3ccc(C(=O)O)cc3)cc([N+](=O)[O-])c2)cc1	-12	3	3	11	-2	-3	.
COc1ccc(Cl)cc1NC(=O)c1[nH]c(C)c(C(C)=O)c1C	3	-1	1	0	9	-6	.
CCSc1nc2ccccc2[nH]1	-2	-3	-1	-3	17*!	-2	6
O=C(OCn1ncc(Br)c(Br)c1=O)c1ccccc1Cl	37*	-4	1	-6	34*	-5	32*
O=c1cc(-c2ccc(Cl)c(Cl)c2)[nH][nH]1	19	-5	4	2	51*	2	-5
Cn1c(N)c(C(=O)COC(=O)COc2ccc(Br)cc2)c(=O)n(C)c1=O	.	1	.	-11	171*	-9	8
Cc1ccc(-c2csc(N3CCN(S(=O)(=O)c4ccc5c(c4)NC(=O)CO5)CC3)n2)cc1	2	0	-2	4	-2	-9	.
Cc1ccc(-c2cc(-c3ccccc3[N+](=O)[O-])[nH]n2)c(O)c1	0	-6	2	-2	-1	-4	.
O=C(OC(C(=O)NC1CCCCC1)c1ccc(C(F)(F)F)cc1)c1ccco1 (centres undefined)	-2	0	0	-6	5	-6	.
COc1cccc(/C=C2/CN(C)CC3=C2OC(N)=C(C#N)C3c2cccc(OC)c2)c1 (centres undefined)	12	-3	0	1	61*	-2	13
CCN(Cc1ccc2c(c1)OCCO2)C(=O)CSc1nc(C)nc2sc(C)c(C)c12	.	-6	.	1	79*	2	-4
CCCC1C2CN(C(C)C)CC=C2C(C#N)=C(N)C1(C#N)C#N (centres undefined)	-3	3	1	8	25*	5	12
O=C(NCc1ccccc1)c1ccc(NC(=O)c2ccccc2F)cc1	1	-1	-4	0	-3	-1	.
Cc1ccc(C2=NN=C(NC(=O)CSc3nncn3C)SC2)cc1	7	-2	3	2	67*	0	62*
O=C(Nc1nnc(-c2ccc(F)cc2)o1)c1cccc([N+](=O)[O-])c1	-2	5	3	0	-4	2	.
CCc1ccc(CNc2ccc(N3CCN(C(C)=O)CC3)cc2)cc1	29	4	9	9	29*	-8	2
CS(=O)(=O)N1N=C(c2cccs2)CC1c1ccccc1 (centres undefined)	1	0	-1	5	30*	-2	2
Nc1ccc(S(=O)(=O)Nc2ccc(S(N)(=O)=O)cc2)cc1	6	-3	7	-7	2	-1	.
CCCSc1nc2c(cnn2-c2ccccc2)c(=O)n1N	8	3	-5	0	-2	-3	.
SMILES	GSTO1 inh	LYPLA1 counter	Fam108B inh	LYPLA2 counter	PAD4 inh	PME-1 primary	PAD4 confirm
COc1ccc(C(c2nnnn2CCc2ccccc2)N2CCN(C3CCCC3)CC2)cc1OC (centres undefined)	5	1	1	1	0	2	.
Cn1c(=O)n(C)c2cc(S(=O)(=O)NCCc3ccccc3)ccc21	18	-3	0	-3	-4	3	.
Cc1ccc(C(=O)Cn2cnc3ccccc3c2=O)cc1	3	-4	-6	24	-2	-1	.
CC(C)n1cnc2c(NCc3ccccc3)cc(N[C@H](C)CO)cc21	.	.	.	.	46*	.	32*
Cc1cccc(C)c1NC(=O)CN1CCN(C(=O)CNC(=O)c2ccc(N3CCCC3=O)cc2)CC1	.	-2	.	1	1	-4	.
CC(=O)Nc1ccc(N/C(C)=C/C(=O)c2cccnc2)cc1	0	6	-7	1	22*	1	3
Cc1occc1C(=O)Nc1ccc(Br)cc1F	0	-3	1	-2	-1	0	.
CCc1ccc(C(=O)/C=C2\Sc3ccccc3NC2=O)cc1	0	2	3	12	37*	5	42*
COc1cc(/C=C2/SC(=S)N(CC(=O)Nc3cccnc3)C2=O)cc(OC)c1OC	-3	-6	4	2	-2	1	.
c1coc(C2Nc3ccccc3C3OCCC23)c1 (centres undefined)	5	1	-4	2	3	-1	.
Cc1cc(Br)cc(C=Nc2ccc(N3CCOCC3)cc2)c1O	7	2	2	6	19*	-6	1
COc1ccc(N2CC(C(=O)OCC(=O)Nc3cccc(C)c3)CC2=O)cc1 (centres undefined)	-2	1	1	-5	0	5	.
Cc1cc(C(=O)CSc2nc(N)cc(N)n2)c(C)n1C1CC1	18	1	0	-3	16*	-5	8
CCN1CC2=C(OC(N)=C(C#N)C2c2ccccc2)/C(=C\c2ccccc2)C1 (centres undefined)	0	0	-8	-4	24*	2	19*
Cc1ccc(C2(C)NC(=O)N(CC(=O)NC(=O)NC(C)(C)C)C2=O)cc1 (centres undefined)	9	0	1	-3	16*	-4	-6
COc1cc(SC#N)ccc1N=Cc1c(C)[nH]n(-c2ccc(Cl)cc2)c1=O	-14	2	-1	2	30*	6	37*
CN(Cc1nc(-c2ccccn2)no1)S(=O)(=O)c1ccccc1	-3	-3	-3	-4	-3	4	.
